Measured values taken from the supplement of paper PMC11732987, “Enantioselective OTUD7B fragment discovery through chemoproteomics screening and high-throughput optimisation” (Communications Chemistry, 2025).

Columns and labels:
Assay in all cases: log2 ratio of Biotin-Ahx-Ub-VS probe labelling (fragment/DMSO); higher = less target engagement (more negative = stronger competition), active = hit call of the paper (q ≤ 0.05, log2 ratio ≤ -1)
Conditions in all cases: compound concentration: 200 uM; treatment time: 3 h
USP19 = molecular target: T1, USP19 (UniProt O94966)
T1 sequence (whole entry): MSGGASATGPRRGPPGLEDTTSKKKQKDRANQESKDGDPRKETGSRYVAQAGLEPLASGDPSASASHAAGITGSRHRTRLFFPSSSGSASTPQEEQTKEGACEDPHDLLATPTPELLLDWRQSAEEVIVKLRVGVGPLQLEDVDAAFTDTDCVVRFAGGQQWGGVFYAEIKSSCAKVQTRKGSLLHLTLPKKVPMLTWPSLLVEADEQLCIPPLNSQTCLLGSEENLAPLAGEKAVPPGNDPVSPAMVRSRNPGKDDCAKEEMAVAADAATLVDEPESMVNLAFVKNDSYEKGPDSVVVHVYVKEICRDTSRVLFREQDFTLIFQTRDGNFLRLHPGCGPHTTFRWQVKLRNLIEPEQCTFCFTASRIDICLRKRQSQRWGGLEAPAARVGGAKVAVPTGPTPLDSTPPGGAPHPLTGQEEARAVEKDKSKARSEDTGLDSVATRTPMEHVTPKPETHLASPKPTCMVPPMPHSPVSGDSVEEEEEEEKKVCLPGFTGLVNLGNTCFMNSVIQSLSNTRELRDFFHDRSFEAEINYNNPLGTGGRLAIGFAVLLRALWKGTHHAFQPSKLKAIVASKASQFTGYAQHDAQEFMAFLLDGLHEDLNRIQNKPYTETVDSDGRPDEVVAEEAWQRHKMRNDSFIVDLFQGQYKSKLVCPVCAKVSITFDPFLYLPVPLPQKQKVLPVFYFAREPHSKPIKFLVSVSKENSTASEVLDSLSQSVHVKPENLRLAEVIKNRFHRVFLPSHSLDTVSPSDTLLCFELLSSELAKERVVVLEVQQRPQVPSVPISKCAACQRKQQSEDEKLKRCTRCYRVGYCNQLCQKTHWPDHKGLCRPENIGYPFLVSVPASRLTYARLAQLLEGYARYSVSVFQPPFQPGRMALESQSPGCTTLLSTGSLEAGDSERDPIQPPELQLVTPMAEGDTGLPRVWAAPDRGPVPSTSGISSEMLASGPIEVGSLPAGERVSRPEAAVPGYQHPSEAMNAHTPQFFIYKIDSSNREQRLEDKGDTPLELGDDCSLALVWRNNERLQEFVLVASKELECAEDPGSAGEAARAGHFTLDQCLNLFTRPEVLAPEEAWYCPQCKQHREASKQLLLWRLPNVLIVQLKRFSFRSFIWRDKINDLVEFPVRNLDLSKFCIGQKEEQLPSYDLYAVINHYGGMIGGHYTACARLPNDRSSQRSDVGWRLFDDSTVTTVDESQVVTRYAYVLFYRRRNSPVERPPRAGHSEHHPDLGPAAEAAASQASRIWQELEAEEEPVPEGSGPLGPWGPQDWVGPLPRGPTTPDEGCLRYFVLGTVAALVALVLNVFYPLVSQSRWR
Procedure, shortened: (§1)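 Average log2 ratios of fragment over vehicle were obtained by unpaired t-test from global-median-normalised Spectronaut label-free quantities. Proteins with ≥2 unique peptides were included. HEK293T lysate (495 µg per sample) was treated in triplicate with fragment at 200 µM or vehicle for 3 h, then with Biotin-Ahx-Ub-VS at 0.5 µM final for 1 h, and labelled DUBs were NeutrAvidin-enriched and run by diaPASEF LC-MS/MS.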

USP22 = molecular target: T2, USP22 (UniProt Q9UPT9)
T2 sequence (whole entry): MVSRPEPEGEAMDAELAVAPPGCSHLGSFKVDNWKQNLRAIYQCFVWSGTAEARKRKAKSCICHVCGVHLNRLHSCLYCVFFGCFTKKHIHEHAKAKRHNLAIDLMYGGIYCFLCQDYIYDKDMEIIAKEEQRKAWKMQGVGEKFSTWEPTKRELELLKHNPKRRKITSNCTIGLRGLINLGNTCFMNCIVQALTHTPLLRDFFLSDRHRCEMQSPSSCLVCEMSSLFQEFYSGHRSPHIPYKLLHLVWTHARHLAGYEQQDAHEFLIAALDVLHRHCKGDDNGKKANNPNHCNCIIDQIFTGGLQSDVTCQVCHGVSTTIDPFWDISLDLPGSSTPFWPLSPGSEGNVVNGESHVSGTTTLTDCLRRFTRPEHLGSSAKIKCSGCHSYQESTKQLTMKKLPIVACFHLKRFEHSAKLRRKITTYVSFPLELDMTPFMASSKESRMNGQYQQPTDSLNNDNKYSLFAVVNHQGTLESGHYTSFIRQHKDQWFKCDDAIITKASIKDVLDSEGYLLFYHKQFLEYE
Procedure, shortened: as §1

USP24 = USP24 (UniProt Q9UPU5)
Sequence of USP24 (Q9UPU5 whole entry): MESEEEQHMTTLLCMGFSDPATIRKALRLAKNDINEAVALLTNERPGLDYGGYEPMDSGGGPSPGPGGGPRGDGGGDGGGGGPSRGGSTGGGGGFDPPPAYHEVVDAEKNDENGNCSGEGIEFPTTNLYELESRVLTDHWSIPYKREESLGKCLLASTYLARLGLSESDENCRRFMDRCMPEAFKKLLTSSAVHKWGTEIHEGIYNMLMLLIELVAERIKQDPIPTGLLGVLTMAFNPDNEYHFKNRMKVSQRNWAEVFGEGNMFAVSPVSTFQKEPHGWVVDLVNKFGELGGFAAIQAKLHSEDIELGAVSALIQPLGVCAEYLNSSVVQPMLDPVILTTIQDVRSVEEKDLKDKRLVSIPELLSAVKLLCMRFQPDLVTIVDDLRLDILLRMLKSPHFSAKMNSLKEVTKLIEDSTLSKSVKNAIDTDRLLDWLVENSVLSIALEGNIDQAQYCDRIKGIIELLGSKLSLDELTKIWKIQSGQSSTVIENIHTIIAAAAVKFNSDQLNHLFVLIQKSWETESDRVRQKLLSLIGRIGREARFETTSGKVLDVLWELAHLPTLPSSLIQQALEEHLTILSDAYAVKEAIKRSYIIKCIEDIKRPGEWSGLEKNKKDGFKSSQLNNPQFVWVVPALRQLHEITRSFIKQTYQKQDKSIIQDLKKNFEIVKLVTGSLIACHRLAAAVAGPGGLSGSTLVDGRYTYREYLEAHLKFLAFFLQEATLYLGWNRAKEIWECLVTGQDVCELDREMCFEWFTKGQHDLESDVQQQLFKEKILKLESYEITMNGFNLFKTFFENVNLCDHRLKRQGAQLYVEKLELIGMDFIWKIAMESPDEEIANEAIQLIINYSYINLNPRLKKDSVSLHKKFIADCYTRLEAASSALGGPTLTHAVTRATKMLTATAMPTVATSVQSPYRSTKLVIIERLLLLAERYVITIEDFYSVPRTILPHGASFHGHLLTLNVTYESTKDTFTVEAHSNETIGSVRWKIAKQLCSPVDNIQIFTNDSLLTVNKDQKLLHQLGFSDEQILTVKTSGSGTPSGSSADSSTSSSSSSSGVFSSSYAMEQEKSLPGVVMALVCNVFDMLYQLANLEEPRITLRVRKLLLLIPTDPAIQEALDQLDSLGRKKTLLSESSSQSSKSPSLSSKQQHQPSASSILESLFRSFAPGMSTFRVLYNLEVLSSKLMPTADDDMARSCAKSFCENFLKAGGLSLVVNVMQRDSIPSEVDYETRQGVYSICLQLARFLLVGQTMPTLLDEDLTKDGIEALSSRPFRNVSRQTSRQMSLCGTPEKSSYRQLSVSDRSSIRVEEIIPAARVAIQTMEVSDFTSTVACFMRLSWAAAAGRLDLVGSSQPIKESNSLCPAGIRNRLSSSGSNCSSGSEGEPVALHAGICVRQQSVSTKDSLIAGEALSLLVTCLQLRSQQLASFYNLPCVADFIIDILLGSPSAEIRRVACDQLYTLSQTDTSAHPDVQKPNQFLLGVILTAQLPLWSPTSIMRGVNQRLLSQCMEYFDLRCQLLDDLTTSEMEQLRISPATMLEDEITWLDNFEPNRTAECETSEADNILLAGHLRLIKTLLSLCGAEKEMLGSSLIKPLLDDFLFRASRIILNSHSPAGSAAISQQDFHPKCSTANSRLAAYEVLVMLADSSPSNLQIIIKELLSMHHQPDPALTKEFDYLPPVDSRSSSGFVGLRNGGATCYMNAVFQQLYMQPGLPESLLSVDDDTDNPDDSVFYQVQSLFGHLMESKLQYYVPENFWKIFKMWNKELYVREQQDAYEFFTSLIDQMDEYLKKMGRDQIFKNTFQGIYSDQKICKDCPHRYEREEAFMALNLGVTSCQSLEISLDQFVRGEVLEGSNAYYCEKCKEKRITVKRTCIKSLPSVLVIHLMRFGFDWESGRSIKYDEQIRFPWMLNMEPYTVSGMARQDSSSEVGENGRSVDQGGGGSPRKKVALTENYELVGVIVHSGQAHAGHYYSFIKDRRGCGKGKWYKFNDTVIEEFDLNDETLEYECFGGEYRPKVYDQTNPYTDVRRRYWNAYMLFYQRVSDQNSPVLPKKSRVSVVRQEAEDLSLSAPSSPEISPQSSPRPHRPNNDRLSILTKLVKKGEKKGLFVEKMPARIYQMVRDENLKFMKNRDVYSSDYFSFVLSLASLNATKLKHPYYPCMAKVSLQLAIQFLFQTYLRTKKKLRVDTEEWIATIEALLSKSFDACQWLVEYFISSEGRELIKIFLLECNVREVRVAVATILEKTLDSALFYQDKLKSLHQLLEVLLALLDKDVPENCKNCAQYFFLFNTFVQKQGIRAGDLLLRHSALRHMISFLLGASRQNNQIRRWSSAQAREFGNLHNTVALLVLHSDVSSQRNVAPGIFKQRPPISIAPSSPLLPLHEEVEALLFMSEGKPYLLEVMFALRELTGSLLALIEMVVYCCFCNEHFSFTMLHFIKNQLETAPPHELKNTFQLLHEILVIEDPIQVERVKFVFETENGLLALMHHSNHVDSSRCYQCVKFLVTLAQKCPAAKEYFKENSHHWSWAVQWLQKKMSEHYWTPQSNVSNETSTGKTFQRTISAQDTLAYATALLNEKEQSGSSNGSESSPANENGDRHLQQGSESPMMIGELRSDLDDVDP
Procedure, shortened: as §1

USP25 = molecular target: T3, USP25 (UniProt Q9UHP3)
T3 sequence (whole entry): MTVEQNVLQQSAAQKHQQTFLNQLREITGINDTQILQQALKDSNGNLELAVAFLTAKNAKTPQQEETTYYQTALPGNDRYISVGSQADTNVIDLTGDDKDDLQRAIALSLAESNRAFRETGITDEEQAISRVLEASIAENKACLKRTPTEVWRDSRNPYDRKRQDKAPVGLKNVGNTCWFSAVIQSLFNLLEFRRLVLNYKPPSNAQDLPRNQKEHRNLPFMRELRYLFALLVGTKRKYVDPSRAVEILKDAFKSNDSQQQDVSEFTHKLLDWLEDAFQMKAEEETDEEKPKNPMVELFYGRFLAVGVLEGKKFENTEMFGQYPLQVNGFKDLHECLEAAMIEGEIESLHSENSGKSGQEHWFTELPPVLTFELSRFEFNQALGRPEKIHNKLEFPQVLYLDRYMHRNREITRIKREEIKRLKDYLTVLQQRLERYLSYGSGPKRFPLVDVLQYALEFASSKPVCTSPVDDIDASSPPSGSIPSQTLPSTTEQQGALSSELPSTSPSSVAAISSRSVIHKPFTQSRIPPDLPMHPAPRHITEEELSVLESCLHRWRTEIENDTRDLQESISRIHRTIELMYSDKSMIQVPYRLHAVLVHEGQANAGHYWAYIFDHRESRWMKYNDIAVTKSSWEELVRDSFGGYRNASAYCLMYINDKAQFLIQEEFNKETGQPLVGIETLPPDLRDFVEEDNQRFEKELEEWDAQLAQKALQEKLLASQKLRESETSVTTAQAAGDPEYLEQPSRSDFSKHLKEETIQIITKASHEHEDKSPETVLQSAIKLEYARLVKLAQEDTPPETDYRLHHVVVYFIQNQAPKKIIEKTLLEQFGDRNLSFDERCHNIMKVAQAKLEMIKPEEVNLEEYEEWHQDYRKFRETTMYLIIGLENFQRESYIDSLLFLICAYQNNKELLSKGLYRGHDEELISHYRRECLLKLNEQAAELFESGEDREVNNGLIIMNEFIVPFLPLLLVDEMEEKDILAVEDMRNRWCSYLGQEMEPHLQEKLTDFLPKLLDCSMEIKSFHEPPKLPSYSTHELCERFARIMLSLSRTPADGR
Procedure, shortened: as §1

USP28 = molecular target: T4, USP28 (UniProt Q96RU2)
T4 sequence (whole entry): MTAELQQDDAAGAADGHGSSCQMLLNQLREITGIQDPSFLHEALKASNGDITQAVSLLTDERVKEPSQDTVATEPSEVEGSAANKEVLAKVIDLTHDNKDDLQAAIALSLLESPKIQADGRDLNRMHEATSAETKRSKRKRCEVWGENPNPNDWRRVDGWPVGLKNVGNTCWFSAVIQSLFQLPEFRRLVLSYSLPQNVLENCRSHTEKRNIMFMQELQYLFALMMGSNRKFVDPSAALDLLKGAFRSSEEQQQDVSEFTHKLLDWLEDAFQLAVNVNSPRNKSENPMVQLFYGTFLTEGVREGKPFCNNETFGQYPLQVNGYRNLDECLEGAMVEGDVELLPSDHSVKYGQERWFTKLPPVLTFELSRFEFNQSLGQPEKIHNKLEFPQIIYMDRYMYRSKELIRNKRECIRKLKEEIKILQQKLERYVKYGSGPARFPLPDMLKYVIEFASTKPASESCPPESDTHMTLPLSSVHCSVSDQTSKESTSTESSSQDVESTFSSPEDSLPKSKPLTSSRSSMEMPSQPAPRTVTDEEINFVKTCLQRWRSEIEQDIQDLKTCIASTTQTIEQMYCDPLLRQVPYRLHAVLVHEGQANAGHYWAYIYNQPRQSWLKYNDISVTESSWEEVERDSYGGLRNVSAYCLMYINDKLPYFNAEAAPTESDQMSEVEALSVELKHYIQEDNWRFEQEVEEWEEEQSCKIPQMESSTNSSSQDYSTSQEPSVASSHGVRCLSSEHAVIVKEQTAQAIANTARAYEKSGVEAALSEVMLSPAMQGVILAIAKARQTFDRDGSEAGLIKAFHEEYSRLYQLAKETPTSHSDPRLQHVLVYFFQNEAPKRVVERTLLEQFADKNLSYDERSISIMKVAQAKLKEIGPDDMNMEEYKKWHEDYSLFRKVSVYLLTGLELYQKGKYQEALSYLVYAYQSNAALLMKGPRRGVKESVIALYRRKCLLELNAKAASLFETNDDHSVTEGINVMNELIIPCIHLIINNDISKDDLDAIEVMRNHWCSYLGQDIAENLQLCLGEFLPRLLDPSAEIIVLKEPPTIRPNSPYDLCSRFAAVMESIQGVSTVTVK
Procedure, shortened: as §1

Measured: log2 ratio of Biotin-Ahx-Ub-VS probe labelling

Cc1ccc(CC(NC(=O)CCl)c2ccccn2)cc1.Cl (stereo not given)
inactive: USP19 0.168 | USP22 -0.153 | USP24 -0.13 | USP25 -0.098 | USP28 -0.126
